Results: article PMC5540273 (PLoS ONE, 2017)

Experiments:
Conditions in all cases: concentration: 1 μM, replicates: in singlicate; n = 1
[1] = system: T1, RSK1(Kin.Dom.2-C-terminal)
T1 construct: gene RPS6KA1

[2] = system: T2, RSK2(Kin.Dom.1-N-terminal)
T2 construct: gene RPS6KA3

[3] = system: T3, RSK2(Kin.Dom.2-C-terminal)
T3 construct: gene RPS6KA3

[4] = system: T4, RSK3(Kin.Dom.1-N-terminal)
T4 construct: gene RPS6KA2

[5] = system: T5, RSK3(Kin.Dom.2-C-terminal)
T5 construct: gene RPS6KA2

[6] = system: T6, RSK4(Kin.Dom.1-N-terminal)
T6 construct: gene RPS6KA6

[7] = system: T7, RSK4(Kin.Dom.2-C-terminal)
T7 construct: gene RPS6KA6

S6K1 = system: S6K1
SBK1 = system: SBK1
SGK2 = system: SGK2
SGK3 = system: SGK3
SGK = system: SGK
SIK2 = system: SIK2
SIK = system: SIK
SLK = system: SLK
SNARK = system: T8, SNARK
T8 construct: gene NUAK2

SNRK = system: SNRK
SRC = system: SRC
SRMS = system: SRMS
SRPK1 = system: SRPK1
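Further: KINOMEscan kinase panel screen.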

## COc1ccc(-c2coc3ccc(-c4nnc(C)o4)cc23)cc1
[1]
  %Inh: 4%
[2]
  %Inh: 0%
[3]
  %Inh: 0%
[4]
  %Inh: 0%
[5]
  %Inh: 8%
[6]
  %Inh: 22%
[7]
  %Inh: 15%
S6K1
  %Inh: 0%
SBK1
  %Inh: 0%
SGK2
  %Inh: 0%
SGK3
  %Inh: 0%
SGK
  %Inh: 0%
SIK2
  %Inh: 3%
SIK
  %Inh: 0%
SLK
  %Inh: 5%
SNARK
  %Inh: 0%
SNRK
  %Inh: 0%
SRC
  %Inh: 20%
SRMS
  %Inh: 0%
SRPK1
  %Inh: 9%

## COC(=O)C(Cc1ccccc1)NC(=O)NC1CCN(c2ccnc(Nc3ccc(F)cc3)n2)C1 (stereo not drawn) [GSK1379714]
[1]
  %Inh: 0%
[2]
  %Inh: 0%
[3]
  %Inh: 19%
[4]
  %Inh: 5%
[5]
  %Inh: 10%
[6]
  %Inh: 1%
[7]
  %Inh: 9%
S6K1
  %Inh: 2%
SBK1
  %Inh: 13%
SGK2
  %Inh: 0%
SGK3
  %Inh: 0%
SGK
  %Inh: 2%
SIK2
  %Inh: 0%
SIK
  %Inh: 0%
SLK
  %Inh: 22%
SNARK
  %Inh: 0%
SNRK
  %Inh: 0%
SRC
  %Inh: 1%
SRMS
  %Inh: 5%
SRPK1
  %Inh: 15%

## CNCc1ccc2nc(NC(=O)c3ccc(C(C)(C)C)cc3)cn2c1
[1]
  %Inh: 8%
[2]
  %Inh: 32%
[3]
  %Inh: 37%
[4]
  %Inh: 1%
[5]
  %Inh: 0%
[6]
  %Inh: 27%
[7]
  %Inh: 7%
S6K1
  %Inh: 17%
SBK1
  %Inh: 27%
SGK2
  %Inh: 12%
SGK3
  %Inh: 31%
SGK
  %Inh: 2%
SIK2
  %Inh: 4%
SIK
  %Inh: 3%
SLK
  %Inh: 0%
SNARK
  %Inh: 34%
SNRK
  %Inh: 20%
SRC
  %Inh: 3%
SRMS
  %Inh: 0%
SRPK1
  %Inh: 33%

## Cc1cnc(N)c(/C=C/c2cncc(C(=O)NCCc3ccc(Cl)cc3Cl)c2)c1.Cl [GSK190937]
[1]
  %Inh: 0%
[2]
  %Inh: 0%
[3]
  %Inh: 2%
[4]
  %Inh: 0%
[5]
  %Inh: 0%
[6]
  %Inh: 0%
[7]
  %Inh: 20%
S6K1
  %Inh: 0%
SBK1
  %Inh: 19%
SGK2
  %Inh: 0%
SGK3
  %Inh: 0%
SGK
  %Inh: 0%
SIK2
  %Inh: 0%
SIK
  %Inh: 0%
SLK
  %Inh: 0%
SNARK
  %Inh: 0%
SNRK
  %Inh: 0%
SRC
  %Inh: 0%
SRMS
  %Inh: 24%
SRPK1
  %Inh: 24%

## COc1ccc(Nc2nccc(NCCNC(=O)Nc3cc(C)ccc3C)n2)cc1 [GSK1379899]
[1]
  %Inh: 0%
[2]
  %Inh: 4%
[3]
  %Inh: 9%
[4]
  %Inh: 0%
[5]
  %Inh: 0%
[6]
  %Inh: 0%
[7]
  %Inh: 0%
S6K1
  %Inh: 0%
SBK1
  %Inh: 0%
SGK2
  %Inh: 0%
SGK3
  %Inh: 0%
SGK
  %Inh: 0%
SIK2
  %Inh: 0%
SIK
  %Inh: 0%
SLK
  %Inh: 27%
SNARK
  %Inh: 0%
SNRK
  %Inh: 0%
SRC
  %Inh: 0%
SRMS
  %Inh: 0%
SRPK1
  %Inh: 34%

## COc1ccc(Nc2nccc(N3CCC(NC(=O)c4cc5ccccc5s4)C3)n2)cc1 (stereo not drawn) [GSK1379738]
[1]
  %Inh: 4%
[2]
  %Inh: 10%
[3]
  %Inh: 4%
[4]
  %Inh: 1%
[5]
  %Inh: 0%
[6]
  %Inh: 0%
[7]
  %Inh: 0%
S6K1
  %Inh: 0%
SBK1
  %Inh: 2%
SGK2
  %Inh: 0%
SGK3
  %Inh: 7%
SGK
  %Inh: 0%
SIK2
  %Inh: 0%
SIK
  %Inh: 0%
SLK
  %Inh: 4%
SNARK
  %Inh: 6%
SNRK
  %Inh: 0%
SRC
  %Inh: 0%
SRMS
  %Inh: 0%
SRPK1
  %Inh: 17%

## O=C1NC(=O)C(c2ccc(Cl)cc2)=C1Nc1ccc(O)cc1 [SB-340867]
[1]
  %Inh: 0%
[2]
  %Inh: 13%
[3]
  %Inh: 0%
[4]
  %Inh: 0%
[5]
  %Inh: 0%
[6]
  %Inh: 0%
[7]
  %Inh: 0%
S6K1
  %Inh: 0%
SBK1
  %Inh: 0%
SGK2
  %Inh: 0%
SGK3
  %Inh: 6%
SGK
  %Inh: 0%
SIK2
  %Inh: 0%
SIK
  %Inh: 0%
SLK
  %Inh: 9%
SNARK
  %Inh: 0%
SNRK
  %Inh: 0%
SRC
  %Inh: 0%
SRMS
  %Inh: 0%
SRPK1
  %Inh: 18%

## CN1c2ccc(-c3ccc(C(N)=O)cc3)cc2-c2[nH]ncc2S1(=O)=O
[1]
  %Inh: 47%
[2]
  %Inh: 17%
[3]
  %Inh: 35%
[4]
  %Inh: 0%
[5]
  %Inh: 41%
[6]
  %Inh: 0%
[7]
  %Inh: 38%
S6K1
  %Inh: 0%
SBK1
  %Inh: 0%
SGK2
  %Inh: 8%
SGK3
  %Inh: 0%
SGK
  %Inh: 0%
SIK2
  %Inh: 10%
SIK
  %Inh: 8%
SLK
  %Inh: 2%
SNARK
  %Inh: 0%
SNRK
  %Inh: 0%
SRC
  %Inh: 7%
SRMS
  %Inh: 4%
SRPK1
  %Inh: 0%

## O=C(Nc1n[nH]c2nc(-c3ccco3)c(Br)cc12)C1CCN(Cc2ccccc2)C1.O=C(O)[C@H](O)[C@@H](O)C(=O)O (stereo not drawn) [SB-742034]
[1]
  %Inh: 0%
[2]
  %Inh: 35%
[3]
  %Inh: 0%
[4]
  %Inh: 6%
[5]
  %Inh: 0%
[6]
  %Inh: 16%
[7]
  %Inh: 12%
S6K1
  %Inh: 23%
SBK1
  %Inh: 19%
SGK2
  %Inh: 27%
SGK3
  %Inh: 24%
SGK
  %Inh: 18%
SIK2
  %Inh: 9%
SIK
  %Inh: 52%
SLK
  %Inh: 8%
SNARK
  %Inh: 11%
SNRK
  %Inh: 0%
SRC
  %Inh: 0%
SRMS
  %Inh: 17%
SRPK1
  %Inh: 28%
